Results filed as inconclusive are left out. The source made the active and inactive calls.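 How the source made its calls, unless noted: active means growth inhibition above 25% in both replicates, a cutoff set 3 SD above the mean; inconclusive means above 25% in only one replicate; inactive means the rest.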
Experiments:
[1] = reducers of endogenous Her2 protein level, primary screen, SKBR3 breast tumor cells, AlphaScreen, ATP viability (AID 461;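 active means Her2 level under about 52% in both replicate screens, with viability over 70% of control, limit read from the data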;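 on Her2 level: lower value means less Her2 protein in the cells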;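 on viability: percent of carrier control wells set as 100% viability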); conditions: 18-24 h, measured here: SKBR3 viability, ATP luminescence, at 10 µM
[2] = molecular target: Receptor tyrosine-protein kinase erbB-2 (Homo sapiens) (UniProt P04626); test: as above; conditions: 18-24 h, at 10 µM, stronger effect = lower value
Chain of Receptor tyrosine-protein kinase erbB-2 (Homo sapiens) (P04626 whole entry, looked up): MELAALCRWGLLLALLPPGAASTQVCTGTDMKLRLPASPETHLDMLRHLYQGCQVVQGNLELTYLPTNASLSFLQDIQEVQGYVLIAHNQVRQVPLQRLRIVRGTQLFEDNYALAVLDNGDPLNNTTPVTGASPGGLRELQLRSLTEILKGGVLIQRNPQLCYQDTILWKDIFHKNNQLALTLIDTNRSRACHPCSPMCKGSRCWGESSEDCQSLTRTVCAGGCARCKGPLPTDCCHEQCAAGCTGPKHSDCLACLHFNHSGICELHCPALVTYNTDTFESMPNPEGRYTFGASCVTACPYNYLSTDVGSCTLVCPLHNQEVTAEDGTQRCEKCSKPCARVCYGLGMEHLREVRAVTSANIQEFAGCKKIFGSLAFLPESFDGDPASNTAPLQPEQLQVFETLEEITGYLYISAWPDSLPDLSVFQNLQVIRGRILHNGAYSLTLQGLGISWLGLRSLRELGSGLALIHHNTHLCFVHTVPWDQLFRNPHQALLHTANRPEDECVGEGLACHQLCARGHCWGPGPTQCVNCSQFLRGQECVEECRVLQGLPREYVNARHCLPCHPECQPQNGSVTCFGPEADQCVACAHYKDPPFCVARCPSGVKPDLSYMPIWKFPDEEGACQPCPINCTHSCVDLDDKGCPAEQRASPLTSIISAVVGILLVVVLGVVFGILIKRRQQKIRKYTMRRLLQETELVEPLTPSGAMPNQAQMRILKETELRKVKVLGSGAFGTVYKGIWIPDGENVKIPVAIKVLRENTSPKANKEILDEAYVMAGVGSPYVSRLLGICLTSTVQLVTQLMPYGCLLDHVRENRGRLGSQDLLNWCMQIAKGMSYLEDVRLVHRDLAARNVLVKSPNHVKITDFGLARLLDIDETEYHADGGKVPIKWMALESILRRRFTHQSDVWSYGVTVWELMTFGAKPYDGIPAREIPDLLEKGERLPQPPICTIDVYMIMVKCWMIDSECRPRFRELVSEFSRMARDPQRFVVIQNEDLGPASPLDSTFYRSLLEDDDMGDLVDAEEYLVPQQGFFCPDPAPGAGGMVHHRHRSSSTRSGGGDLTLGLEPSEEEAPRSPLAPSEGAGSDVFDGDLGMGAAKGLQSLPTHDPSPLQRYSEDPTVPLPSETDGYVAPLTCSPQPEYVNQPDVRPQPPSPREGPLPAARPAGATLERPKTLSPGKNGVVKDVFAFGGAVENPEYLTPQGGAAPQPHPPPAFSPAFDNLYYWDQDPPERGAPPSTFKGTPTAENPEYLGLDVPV

[3] = SK-BR-3 cell growth inhibitors, pilot screen, 24 h, human (AID 572;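 active means viability at or below 10% of carrier control in both of two separate runs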;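 further: compound exposure lasted between 18 and 24 h rather than exactly 24 h; 100% = carrier-treated control wells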); conditions: SK-BR-3 viability, CellTiter-Glo luminescence, at 10 µM, stronger effect = lower value
[4] = HUVEC growth inhibition – cell-based, human, primary screen (AID 575;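 active means viability at or below 30% in both replicate assays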;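 further: 100% = median of untreated cell wells with 0.1% DMSO on each plate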); conditions: HUVEC proliferation, CellTiter-Glo luminescence, 72 h; at 10 µM; stronger effect = lower value
[5] = growth inhibitors of H69AR lung tumor, primary screen, human, duplicate replicates (AID 580;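 active means viability at or under a set limit in both replicates, limit being median viability minus 3 SD, cut at about 48% in these data, passing the limit was not always enough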;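 further: 100% = mean luminescence of untreated wells and 0% = no signal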); conditions: H69AR lung tumor cells viability, ATP luminescence, 72 h; at 10 µM; stronger effect = lower value
[6] = reversal of MRP1-mediated doxorubicin resistance, pilot screen, H69AR cells, doxorubicin co-treatment (AID 601;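 active means viability loss from added drug above about 55%, and viability with drug at most 40%, in both replicates, limit read from the data, passing the limit was not always enough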); conditions: CellTiter-Glo, 72 h, at 10 µM; for differential viability (reversal): stronger effect = higher value
[7] = 384-well plate pilot, post-Golgi transport modulator project, inhibition of yeast transport mutant growth (AID 636; in the data active means inhibition above about 31%); conditions: absorbance 615 nm, about 18 h, stronger effect = higher value
[8] = growth suppression of yeast trafficking mutant, preliminary HTS, modulators of trafficking downstream of Golgi apparatus project, 1536-format plate, OD 615 nm (AID 637; in the data active means inhibition above about 30%); conditions: yeast transport mutant growth, absorbance 615 nm, 18 h; stronger effect = higher value
[9] = OD615 S. cerevisiae growth inhibition, permissive medium, pilot counter-assay, permissive growth control for S. cerevisiae lifespan shortening project (AID 705); conditions: OD615, 24 h, at 10 µM, stronger effect = higher value
[10] = Restrictive medium S. cerevisiae growth inhibition, OD615, pilot screen of yeast lifespan reduction project, restrictive growth control (AID 706;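 active means growth inhibition above a set limit, 3 SD over mean compound inhibition, in both replicates, cut at about 43% in these data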;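 further: modified DeaD lifespan yeast strain shifted to restrictive glucose medium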); conditions: OD615, 48 h, at 10 µM, stronger effect = higher value
[11] = viability gain of MRP-1-high H69AR cells under doxorubicin, pilot screen, MRP-1 activator project, CellTiter-Glo, duplicate (AID 807;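 active means viability increase at or above a cutoff of the median across tested compounds plus 3 SD, cut at about 8.5% in these data, passing the limit was not always enough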;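 further: compound pretreatment 18-22 h then 72 h combined with doxorubicin; 0% = doxorubicin alone and 100% = vehicle without doxorubicin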); conditions: H69AR viability with doxorubicin, CellTiter-Glo luminescence; at 10 µM; stronger effect = higher value
[12] = growth suppression of beta-catenin knockout HCT116, pilot screen, human colon tumor cells (AID 823;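 active means cell viability at or below a set limit in both duplicate runs, the limit being the all-compound median minus 4 SD, cut at about 23% in these data, passing the limit was not always enough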;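 further: 0% = wells killed by 20 µM Hyamine and 100% = untreated DMSO cell wells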); conditions: CellTiter-Glo, 60 h, at 10 µM, stronger effect = lower value
[13] = growth suppression of PTEN-deleted HCT116, pilot screen, cell-based, HCT116 clonal line, CellTiter-Glo (AID 824;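 active means viability at or below 27.92% in each of two runs, the all-compound median minus 4 SD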;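 further: 0% = 20 µM Hyamine control and 100% = vehicle cell control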); conditions: 60 h, at 10 µM, stronger effect = lower value
[14] = inhibitors of the yeast RAM network, pilot screen, dse1pr::URA3 reporter, 5-FOA selection (AID 869;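 active means inhibition over a set limit, the all-compound mean plus 3 SD, in both replicate runs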;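 further: 0% = DMSO wells with no growth and 100% = 10 µM 1-NA-PP1 with full growth; RAM network block rescues cells from 5-FOA so hits raise OD615 growth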); conditions: S. cerevisiae dse1pr::URA3 5-FOA growth, OD615, 2 d; at 10 µM; stronger effect = higher value; strain carries analog-sensitive mutant Cbk1 kinase
[15] = RAM signaling pathway blockade in yeast – S. cerevisiae, Pdr1DBD-CYC8 efflux-inhibited sensitized strain, primary screen (AID 1298;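 active means RAM network inhibition above 8.4% in each of two replicates, 3 SD over the compound average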;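 further: 0% = DMSO untreated cells without growth and 100% = 10 µM 1-NA-PP1 full growth; higher means more yeast growth rescued from 5-FOA killing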); conditions: S. cerevisiae cbk1-as DSE1-URA3 strain, 5-FOA growth OD615, 2 d; at 50 µM; stronger effect = higher value
[16] = H69AR cells + 2 uM doxorubicin, measured here: viability with 2 uM doxorubicin, stronger effect = lower value
[17] = H69AR cells, compound alone cytotoxicity

| SMILES | viability [1] | Her2 level [2] | viability [3] | viability [4] | viability [5] | differential viability (reversal) ([6]; H69AR cells + 2 uM doxorubicin) | viability [6, 16] | viability [6, 17] | inhibition [7] | inhibition [8] | growth inhibition [9] | growth inhibition [10] | viability increase [11] | viability [12] | viability [13] | inhibition [14] | RAM network inhibition [15] |
| --- | --- | --- | --- | --- | --- | --- | --- | --- | --- | --- | --- | --- | --- | --- | --- | --- | --- |
| CCOC(=O)N1CCN(C(c2ccc(Cl)cc2)c2sc3nc(C)nn3c2O)CC1 (stereo unspecified) | 94% | 89% (inactive) | 94% (inactive) | 87.7% (inactive) | 94.7% (inactive) | -8.7% (inactive) | 103% | 94.7% | -4.67% (inactive) | 0.33% (inactive) | 1.38% (inactive) | 1.06% (inactive) | 0.03% (inactive) | 98.4% (inactive) | 106% (inactive) | 0.72% (inactive) | 6.22% (inactive) |
| CCOC(=O)N1CCC(Nc2ncnc3c2cnn3-c2ccc(C)cc2C)CC1 | 86% | 78.5% (inactive) | 86% (inactive) | 83.4% (inactive) | 72.7% (inactive) | 42.5% (inactive) | 30.2% | 72.7% | -4% (inactive) | 1.5% (inactive) | 5.81% (inactive) | -2.8% (inactive) | -6.54% (inactive) | 70.2% (inactive) | 67.4% (inactive) | 0.78% (inactive) | 1.71% (inactive) |
| CCCCSc1nc(CCC)cc(=O)[nH]1 | 86.5% | 118% (inactive) | 86.5% (inactive) | 91.9% (inactive) | 88.2% (inactive) | -0.345% (inactive) | 88.5% | 88.2% | 2.05% (inactive) | -12.5% (inactive) | -14.4% (inactive) | -14.4% (inactive) | -1.29% (inactive) | 99.6% (inactive) | 104% (inactive) | 0.635% (inactive) | 6.04% (inactive) |
| O=C1CCCCCC1C1(O)C(=O)Nc2ccccc21 (stereo unspecified) | 100% | 96.5% (inactive) | 100% (inactive) | 87.9% (inactive) | 95.7% (inactive) | 1.21% (inactive) | 94.4% | 95.7% | -4.68% (inactive) | -1.67% (inactive) | -0.65% (inactive) | -10.4% (inactive) | -2.3% (inactive) | 99.7% (inactive) | 95% (inactive) | 1.43% (inactive) | 1.29% (inactive) |
| CC1CCc2nn(CC(=O)NCCN3CCOCC3)cc2C1 (stereo unspecified) | 101% | 113% (inactive) | 101% (inactive) | 98.6% (inactive) | 89.4% (inactive) | -8.26% (inactive) | 97.7% | 89.4% | -2.44% (inactive) | -2.33% (inactive) | 2.41% (inactive) | 6.26% (inactive) | 0.93% (inactive) | 108% (inactive) | 101% (inactive) | 0.965% (inactive) | 4.43% (inactive) |
| O=C(OCn1nnc2ccccc2c1=O)c1cc2ccccc2o1 | 88% | 106% (inactive) | 88% (inactive) | 94.6% (inactive) | 91.7% (inactive) | -23.7% (inactive) | 115% | 91.7% | -5.47% (inactive) | -8.5% (inactive) | 3.37% (inactive) | -2.58% (inactive) | 1.18% (inactive) | 99.5% (inactive) | 104% (inactive) | 3.96% (inactive) | 7.11% (inactive) |
| COC(=O)CCC(=O)Nc1ccc(OC)cc1 | 104% | 84% (inactive) | 104% (inactive) | 121% (inactive) | 85.1% (inactive) | -13.2% (inactive) | 98.3% | 85.1% | -6.22% (inactive) | 0.98% (inactive) | -2.88% (inactive) | -6.16% (inactive) | -1.06% (inactive) | 98.6% (inactive) | 101% (inactive) | 0.605% (inactive) | 2.52% (inactive) |
| CCOC(=O)c1cccc(NC(=O)CNS(=O)(=O)c2cccs2)c1 | 95.5% | 92% (inactive) | 95.5% (inactive) | 97% (inactive) | 88.3% (inactive) | -2.06% (inactive) | 90.4% | 88.3% | -8.36% (inactive) | -5.71% (inactive) | -0.595% (inactive) | -4.69% (inactive) | 0.66% (inactive) | 102% (inactive) | 97.7% (inactive) | 1.43% (inactive) | 0.44% (inactive) |
| Cn1cnc2cc(NC(=O)c3ccc(Cl)cc3)ccc21 | 91.5% | 90.5% (inactive) | 91.5% (inactive) | 88.1% (inactive) | 93% (inactive) | -2.15% (inactive) | 95.2% | 93% | -4% (inactive) | -3.33% (inactive) | 0.595% (inactive) | 7.51% (inactive) | 0.08% (inactive) | 94.5% (inactive) | 96.5% (inactive) | 0.75% (inactive) | -1.41% (inactive) |
| Cn1nnc2cc(C(=O)N3CCCCCC3)ccc21 | 81.5% | 99.5% (inactive) | 81.5% (inactive) | 81.7% (inactive) | 105% (inactive) | 10.6% (inactive) | 94.3% | 105% | -4.73% (inactive) | -6.23% (inactive) | -10.5% (inactive) | -19.7% (inactive) | -0.53% (inactive) | 109% (inactive) | 96% (inactive) | 0.345% (inactive) | 1.87% (inactive) |
| COCCCNC(=O)CSc1ccc(Cl)cc1 | 94.5% | 85% (inactive) | 94.5% (inactive) | 81.8% (inactive) | 95.3% (inactive) | 3.39% (inactive) | 91.9% | 95.3% | 0% (inactive) | -2.67% (inactive) | 1.36% (inactive) | -6.93% (inactive) | -1.7% (inactive) | 106% (inactive) | 97.8% (inactive) | 2.25% (inactive) | 2.53% (inactive) |
| CC(=O)OCCNc1cc(N2CCN(C)CC2)c2noc3c2c1C(=O)c1ccccc1-3 | 83% | 102% (inactive) | 83% (inactive) | 68.9% (inactive) | 66.9% (inactive) | -8.49% (inactive) | 75.4% | 66.9% | -1.54% (inactive) | 3.33% (inactive) | -7.97% (inactive) | -9.2% (inactive) | -6.89% (inactive) | 76.8% (inactive) | 73% (inactive) | 8.66% (active) | 12.4% (inactive) |
| COc1ccc(S(=O)(=O)NCC(c2cccnc2)N2CCN(C)CC2)cc1C (stereo unspecified) | 97% | 98.5% (inactive) | 97% (inactive) | 80.9% (inactive) | 91% (inactive) | -2.52% (inactive) | 93.5% | 91% | -0.64% (inactive) | -2% (inactive) | 1.16% (inactive) | -9.37% (inactive) | -2.64% (inactive) | 97.8% (inactive) | 96.1% (inactive) | 2.23% (inactive) | 0.11% (inactive) |

From PubChem BioAssay
